Data from ChEMBL document CHEMBL3988442, “University of Dundee, Small-Polar-MMV Screening Library” (2021).
Screen size: about 53,000 compounds; about 900 (1.7%) showed an effect of 50% or more. The sample holds strong results, similar compounds and a random draw of the others, so the mix is not that of the screen.

What follows are compounds tested on Mycobacterium tuberculosis (assay: Cornell - Phenotypic assay to identify agents that inhibit growth of Mycobacterium tuberculosis). Conditions: 10 mM as filed; unlikely as a test dose.
Format: functional
Parameters: scale not given: direction of the effect not stated beside the values

Row | SMILES | Percent Effect [%]
1 | CN(C(=O)Cc1cccs1)C1CCN(c2ccccn2)CC1 | -44.78
2 | Cc1cccnc1NCCNC(=O)c1cnc(-c2cccs2)nc1O | 19.3
3 | CCN(C)S(=O)(=O)N1CCCC(c2nc(-c3ccccc3)c[nH]2)C1 (stereo unspecified) | -4.787
4 | Cc1nn(C)cc1NC(=O)CC1CCN(CCc2ccccc2)CC1 | 6.464
5 | Cc1cc(=O)[nH]c(-n2nc(-c3ccccc3)cc2N)n1 | 94.92
6 | CCn1cnnc1CNC(=O)N1CCN(c2cccs2)CC1 | -10.74
7 | COc1cccc(N2CCN(Cc3ccc4occc4c3)CC2=O)c1 | 21.65
8 | Cc1ccc(N2CCN(c3ccccc3C)CC2C)nn1 (stereo unspecified) | 29.54
9 | CO[C@@H]1CCN(Cc2nccs2)C[C@@H]1Cc1cccc(C)c1.O=C(O)C(F)(F)F | 58.64
10 | CC(C)Nc1ncnc2c1CCN(C(=O)c1ccncc1F)CC2.O=C(O)C(F)(F)F | -9.598
11 | CNc1cc(C2CCCN2C(=O)c2ccc(=O)[nH]n2)ccn1.O=CO (stereo unspecified) | 2.671
12 | CC(C)Nc1cc(-c2c[nH]nc2C2CCN(C(=O)C3CC3)C2)ccn1 (stereo unspecified) | 31.29
13 | CN(Cc1cccnc1)[C@@H]1CN(c2ccccn2)[C@@H]2CCCO[C@H]12 | 3.977
14 | Cc1nc(CN2C[C@H]3C[C@H](C(=O)NCC4CC4)N(C)[C@H]3C2)cs1.O=C(O)C(F)(F)F.O=C(O)C(F)(F)F.O=C(O)C(F)(F)F | -25.01
15 | O=C(NCCC1COc2ccccc2O1)c1ccc(-c2cc[nH]n2)nc1 (stereo unspecified) | 70.18
16 | COc1cccc(N2CCN(Cc3cc(C)cc(F)c3)CC2=O)c1 | 45.53
17 | Cc1cc(NS(=O)(=O)c2cccs2)ccc1-n1cccc1C(=O)O | 31.6
18 | OCCn1nnnc1Cc1ccc(Br)cc1 | 32.76
19 | COc1nccnc1-c1cccc(-c2ccn(CC3COCCO3)n2)c1 (stereo unspecified) | 14.38
20 | Fc1ccccc1CN1CCC[C@@H](Cn2nnc(-c3cccs3)n2)C1 | 75.98
21 | CN(C)Cc1cccc(-c2cccnc2C(=O)NCc2ccco2)c1 | 0.1793
22 | CC(C)c1cc(C(=O)N[C@@H]2CC[C@@H](Oc3ccccc3)[C@@H]2O)on1 | 75.51
23 | CN(C)S(=O)(=O)c1ccc(CNc2ccc(Cl)cn2)cc1 | 63.29
24 | Cc1nc(C)n(CC2CCCN2Cc2cccc3c2OCCO3)n1 (stereo unspecified) | -6.241
25 | Cn1cnnc1S(=O)(=O)C1CCN(S(=O)(=O)c2ccc(Cl)s2)CC1 | 6.004
26 | O=C(CN1CCCC1Cn1cncn1)Nc1ccnn1C1CCCC1 (stereo unspecified) | 39.34

Row | SMILES | Percent Effect [%]
27 | COCCN1CCC(CNC(=O)C2(c3ccc(Br)cc3)CCCC2)C1 (stereo unspecified) | 15.91
28 | O=C(NCC(=O)N1CCc2ccccc2C1)c1ccoc1 | -20.14
29 | CN(C)c1ncc(CN2CCCC(Nc3ccc4c(c3)OCCO4)C2)s1 (stereo unspecified) | 37
30 | Cn1ccnc1CNC1CCCOc2c1ccc1ccccc21 (stereo unspecified) | 21.15
31 | O=C1[C@H]2CCCC[C@H]2C(=O)N1c1cnn(Cc2cccc(F)c2)c1 | 24.19
32 | CCc1c(C(=O)Nc2ccc(F)c(C(=O)NC)c2)cnn1CC(C)C | 23.68
33 | CC(=O)N1CCN(c2cnccn2)CC(CO)C1 (stereo unspecified) | 10.91
34 | Cc1cnc(Nc2cccc(C3CCCN3Cc3cn(C)nc3C)n2)s1 (stereo unspecified) | 23.5
35 | COc1ccc(CNC(C)c2cccc(Cl)c2)c(OC)c1OC (stereo unspecified) | -6.089
36 | CC(C)c1ncc(CN2CCCC2c2[nH]ncc2C(=O)N(C)C)cn1 (stereo unspecified) | -22.16
37 | CNc1nc2c(s1)C(c1ccccc1Cl)CC(=O)N2 (stereo unspecified) | 45.9
38 | COCCCNC(=O)N1CCN(C(=O)c2nsc3ccccc23)CC1 | 12.5
39 | CCSCCNc1nc(-c2ccccn2)nc2c1c(C)nn2C | 51.67
40 | Cn1cc(-c2csc(N3CCCCCC3)n2)cn1 | 18.17
41 | Cc1noc(CCCC(=O)Nc2ncccc2Br)n1 | -30.93
42 | COc1cccc(Nc2nc(-c3ccncc3)nc3c2CNCC3)c1.Cl | -3.556
43 | CC(C)C(=O)N1CCC(NCc2c(C(C)C)nn(C)c2N(C)C)CC1 | 31.79
44 | CCc1nc2ccccc2c(=O)n1CC1(O)CCN(C(=O)COC)CC1.Cl | 10.94
45 | COc1ccccc1CN(CCCn1ccnc1)CC1CCOC1.O=C(O)CC(O)(CC(=O)O)C(=O)O (stereo unspecified) | 1.044
46 | OCCOc1cc(F)ccc1NCc1ccc(F)c(F)c1 | 11.25
47 | OCCN1CCN(CC(O)c2ccc(C(F)(F)F)cc2)CC1 (stereo unspecified) | -26.61
48 | O=C(NS(=O)(=O)c1cc(Cl)sc1Cl)c1cccc2c1OCCO2 | 1.673
49 | CCc1ccc(C(=O)N2CCC(Nc3ccc(C)nn3)CC2)o1 | 29.19
50 | COc1ccccc1C1(CNc2nnc(C)c(C)c2C#N)CCOCC1 | -5.763
51 | N#Cc1ncn(Cc2c(F)cccc2Cl)n1 | 3.788
52 | COc1ccncc1NCc1ccsc1 | -60.05

Row | SMILES | Percent Effect [%]
53 | Cc1cccc(Nc2ccc(C3CCN(Cc4ncc[nH]4)CC3)nc2)n1 | 12.85
54 | Cc1cc(CN2CCCC2c2noc(C3CC3)n2)c2ccccc2n1 (stereo unspecified) | 12.61
55 | O[C@@H]1CN(c2nc3ccccc3o2)CC[C@H]1c1ccc2c(c1)OCO2 | 1.12
56 | Cc1noc(C)c1CNC(=O)Nc1ccc(N2CCSCC2)cc1 | 104.5
57 | Nc1cc(-c2cccs2)nn(CC(=O)NCC2CCCCC2)c1=O | 91.2
58 | O=C(Nc1ccccc1-c1cccs1)N1CCN(CC(F)F)CC1 | -4.883
59 | O=C(c1cc(COc2ccc3c(c2)OCO3)[nH]n1)N1CCCO1 | 80.32
60 | CC(C)C[C@H](N)COc1cccc(F)c1Oc1ccccc1 | 5.347
61 | O=C(Nc1ccc2c(c1)OCO2)N1CCN(CCn2ccnc2)CC1 | -27.6
62 | CC(C)c1ccc(S(=O)(=O)N2CSCC2C(=O)NCC(F)(F)F)cc1 (stereo unspecified) | 11.48
63 | O=C(NCC1CCCO1)Nc1nnc(C(F)(F)F)s1 (stereo unspecified) | 1.87
64 | Cc1ccccc1CN1CCCN(S(=O)(=O)N(C)C2CCCCC2)CC1 | 58.2
65 | CC(=O)N1CCCN(C(=O)c2cnn(-c3ccccc3Cl)c2)CC1 | -28.49
66 | CC(C)CCc1noc(C[S+]([O-])CC(=O)NCc2ccccc2)n1 (stereo unspecified) | -9.037
67 | O=C(Nc1cnn(Cc2ccc(Cl)cc2)c1)N[C@@H]1C=C[C@H](CO)C1 | 24.39
68 | OCCc1cc(C2CCCN2c2ncccn2)n[nH]1 (stereo unspecified) | 5.746
69 | COC(=O)[C@H](CCSC)NC(=O)Cn1ccc2c(Cl)cccc21 | 106.6
70 | CCOCC(=O)N1CCCn2c(CN3CCOCC3)nnc2C1 | 18.04
71 | CCN(CC)C(=O)c1cc(C2(C)CCN(C(C)=O)CC2)nc(C)n1 | 3.743
72 | CCc1cn[nH]c1C1CCN(c2cc(C)c3cccc(OC)c3n2)CC1 | 57.17
73 | O=C(NCCc1coc(-c2ccc(F)cc2)n1)NC1CC1 | 9.97
74 | CCc1cnc(CN(C)C2CCN(Cc3nnc(C4CC4)n3C)C2)o1 (stereo unspecified) | 31.65
75 | CN1C(=O)CCc2cc(NS(=O)(=O)Cc3cccc(F)c3)ccc21 | 1.464
76 | CN(C)C(=O)[C@@H]1CCO[C@@H]2CCN(CCc3ccccc3)C[C@@H]21.O=C(O)C(F)(F)F | 4.406
77 | CCCn1cc(-c2cc(-c3ccoc3)c(C#N)c(N)n2)c(C)n1 | 46
78 | CC(C)c1cc(CN2CCC(CC(=O)O)CC2)no1 | -2.549

Row | SMILES | Percent Effect [%]
79 | COc1cc(Oc2ccc(C#N)cn2)ccc1CN1CCCC1 | 27.7
80 | O=C(CN1CCC2(CC1)NC(=O)c1cc(Br)ccc1N2)NC1CC1 | -67.58
81 | COC(=O)c1sccc1S(=O)(=O)N1CCC(Oc2ncccc2Cl)CC1 | 63.53
82 | CCCC(C)(O)c1cc(C(N)=O)no1 (stereo unspecified) | 45.9
83 | COc1ccc(NC(=O)C2CC(=O)n3cnnc3S2)cc1 (stereo unspecified) | 106.3
84 | Cc1cc(NCc2ccccc2)nc2[nH]nc(N)c12 | 99.95
85 | c1cncc(CNCCc2cccs2)c1 | 34.29
86 | O=C(CC1CCCC1)N1CCC(c2noc(-c3ccccn3)n2)CC1 | 12.79
87 | COc1ccc(CN2CCC3(CCCN(C)C3=O)C2)c(OC)c1C (stereo unspecified) | 52.12
88 | COCc1nc2cc(NCc3csc(C)n3)ccc2o1 | 107.6
89 | O=C(c1ccc(-n2cnnc2)cc1)N1CCCC(n2ccnc2)C1 (stereo unspecified) | 15.63
90 | NC(=O)c1cn2cc(-c3ccccc3Cl)n(CC3CC3)c(=O)c2n1 | 14.04
91 | CCc1sc(-c2nnc(CNCCn3cccn3)o2)cc1C | -21.28
92 | Cc1cnc(CCNC(=O)NCCc2ccc(O)cc2)s1 | 16.98
93 | Cc1ccccc1OCC1CCCN(c2cc(N)nc(N)n2)C1 (stereo unspecified) | 79.75
94 | Cc1ccc(-c2nc(CCNC(=O)NCC(C)(C)C(N)=O)co2)cc1 | -1.516
95 | CC(=O)N1CCC1c1nc(-c2ccc(C)s2)no1 (stereo unspecified) | 7.935
96 | O=C(Cc1cccc(O)c1)N1CCCC(O)(CN2CCCC2)CC1 (stereo unspecified) | -1.621
97 | COCCOc1ccc(NC(=O)N(CCO)C2CC2)cn1 | 5.522
98 | COc1c(Br)cccc1CCNC(=O)c1ccon1 | 37.39
99 | O=C(NCc1ccc(OCC2CC2)nc1)C1COc2ccccc2O1 (stereo unspecified) | 16.73
100 | CC(Nc1nc2c(cnn2C)c(=O)[nH]1)c1ccc(F)cc1 (stereo unspecified) | 46.54
101 | COCc1cc(CNCc2c(C)n(CC(N)=O)c3ccccc23)n[nH]1 | 35.48
